According to PubChem BioAssay AID624483 (NMMLSC, 2012):
Screen size: about 360,000 compounds; about 11,000 (3.1%) were called active. Another 2% or so got no clear call; they are omitted. Only a selection was taken, and actives are over-represented in it overall. Values without a mark were called inactive. No stated cut-off is given here; in the data, active means fluorescence intensity above about 16000; inconclusive means no clear call, values can overlap the other calls; inactive means below that.

Assay: counter-screen for toxin protease inhibitors: compound fluorescence, primary screen, artefact control for toxin protease inhibitor project, biochemical, multiplex microsphere, HTS (AID 624483)
Settings: compound autofluorescence counterscreen, microsphere flow cytometry; active compounds read high

Point of comparison: `COC(=O)c1nc2n(n1)C(c1ccc([N+](=O)[O-])cc1)C(C(=O)Nc1ccc(Cl)cc1)=C(C)N2` (stereo not given), fluorescence intensity 2390. Against it:
- CCc1sc(C(=O)N2CCN(CC(=O)Nc3cccc(F)c3)CC2)cc1C — higher, 3730
- Cc1ccc(NC2CCCN(C(=O)CCc3cn[nH]c3)C2)cc1C (stereo not given) — higher, 4290
- CC1=C(C(N)=O)C(c2ccc(F)cc2)n2nc(CCCO)nc2N1 (stereo not given) — higher, 3660
- O=C(Nc1ccc(Cl)cc1)C1Cc2c(-c3ccc4c(c3)OCO4)ccnc2O1 (stereo not given) — higher, 3410
- Cc1c(C(=O)Nc2cccc(S(=O)(=O)N3CCOCC3)c2)oc2ccccc12 — higher, 2760
- COc1ccc(NC(=O)c2oc3ccc(S(=O)(=O)N4CCOCC4)cc3c2C)cc1 — higher, 4190
- CC(=O)Nc1ccc(-c2ccnc3c2CC(C(=O)NC(C)C)O3)cc1 (stereo not given) — higher, 3750
- COc1cc(C=C(OC(C)=O)c2ccc3c(c2)OCO3)cc(OC)c1OC — higher, 6370
- NNc1nc2c(Cl)cccc2s1 — higher, 6940
- CC(C)CNS(=O)(=O)c1ccc(CCC(=O)NCc2ccc(Cl)cc2)cc1 — higher, 3570
- Cc1ccc(S(=O)(=O)NCCC(=O)NCc2ccc(Cl)cc2)cc1C — higher, 4140
- Cc1ccc(-c2nc3ccc(Br)cn3c2Cc2ccccc2C(F)(F)F)cc1 — higher, 5850
- CC(=O)c1nn(-c2ccccc2)c(=Nc2ccccc2)cc1C — higher, 4100
- COc1ccc(CC(=O)NCc2nnc(SCC(=O)Nc3nccs3)n2C)cc1 — higher, 4710
- Cn1c(SCC(=O)Nc2nccs2)nnc1-c1cccnc1 — higher, 4450
- c1ccc2c(NC3C4CC5CC(C4)CC3C5)nc(N3CCOCC3)nc2c1 (stereo not given) — higher, 4640
- NC(c1csc(NC(=O)Nc2ccccc2Oc2ccccc2)n1)c1ccccc1Cl (stereo not given) — higher, 3590
- O=C(c1cc(C2CCCCN2S(=O)(=O)c2ccccc2)on1)N1CCOCC1 (stereo not given) — higher, 3020
- CC(=O)NS(=O)(=O)c1ccc(N/C(N)=N/c2nc(C)cc(C)n2)cc1 — higher, 3910
- O=C1NC(c2ccccc2)Oc2ccccc21 (stereo not given) — higher, 3320
- C[C@@H]1NC(=O)[C@@]2(C)[C@@H](c3ccccc3)[C@H]3COc4ccccc4[C@@H]3N2C1=O — higher, 3420
- Cc1cc(C)n2c(NCc3ccccc3)c(CC(C)C)nc2n1 — higher, 6800
- CCN(CC(=O)Nc1c(F)cccc1F)C(=O)c1cnc(C)cn1 — higher, 4920
- Cc1cccc(N2CCN(C(=O)/C=C/c3ccco3)CC2)c1C — higher, 2640
- CCC(CC)C(=O)N1CCN(c2cccc(C)c2C)CC1 — lower, 2200
- C=CCC[C@H](CCCCC)OC(=O)/C=C/[C@H](O)[C@@H](O)C[C@@H](O)CC=C — higher, 4110
- CCCc1ccc(C(O)c2ncc(-c3cccc(OC)c3)[nH]2)cc1 (stereo not given) — higher, 3420
- COc1cccc(-n2c(=S)sc3c(=O)n(-c4ccccc4C)c(SCC(=O)O)nc32)c1 — higher, 3210
- CCOC(=O)CSc1nc2c(c(=O)n(Cc3ccccc3Cl)c(=O)n2C)n1C — higher, 4690
- COc1ccc(NC(=O)c2sc(=O)n(Cc3ccc(S(=O)(=O)N(C)C)cc3)c2C)cc1 — higher, 5230
- COc1ccc(Nc2ccc3ccccc3c2)cc1 — higher, 3980
- COc1ccc(NC(=O)C(Br)C(C)C)cc1 (stereo not given) — higher, 3200
- Cc1cc(Br)cn2c(Cc3ccsc3)c(-c3ccc(C#N)cc3)nc12 — higher, 4980
- CC(C)Nc1nc(NCCOc2ccccc2Cl)c2sccc2n1 — higher, 4090
- COc1cc(/C=N/N2CCN(c3ccccc3)CC2)ccc1OC(C)=O — higher, 4030
- Cc1ccc(N2CCN(/N=C/c3cccs3)CC2)cc1 — higher, 15100
- CCCCc1nnc(NC(=O)CSc2nc(N)cc(=O)[nH]2)s1 — higher, 4560
- CCCCc1nc(SCC(=O)Nc2nnc(C(C)C)s2)n[nH]1 — higher, 5330
- Cc1ccc(NC(=O)CSc2nc(CSc3ccc(C)cc3)cc(=O)[nH]2)cc1 — higher, 4220
- Cc1ccc(OCCCC(=O)Nc2ccc(S(=O)(=O)Nc3cc(C)nc(C)n3)cc2)cc1 — higher, 5510
- Cc1nc2nc(SCC(=O)Nc3cccc(F)c3)[nH]c2cc1Br — higher, 5340
- CCCc1cc(=O)[nH]c(SCC(=O)Nc2ccc(C(=O)Nc3ccccc3OC)cc2)n1 — higher, 3560
- COc1ccc(C2=NS(=O)(=O)N(C)C(C(=O)N3CCCCC3)=C2)cc1 — higher, 5200
- COCCNc1ncnc2c1ncn2[C@H]1CN(Cc2ccc(OC)cc2)C[C@@H](CO)O1 — higher, 2990
- Cc1cccc(CN2CCN(C3CN(Cc4cn(Cc5ccccc5F)nn4)S(=O)(=O)C3)CC2)c1 (stereo not given) — higher, 6290
- O=C(COc1ccc(Br)cc1)OCC(=O)c1ccc[nH]1 — higher, 3140
- Cc1ccc2oc(C(=O)N3CCN(C)C[C@@H]3C(C)C)c(C)c2c1 — higher, 3260
- O=C1OCCOC2CCCc3oc(-c4ccccc4)c1c32 (stereo not given) — higher, 5740
- CCCCC(O)C1=C[N+](=O)CC=C1 (stereo not given) — higher, 4270
- CC1CCCCC1NC(=O)CCS(=O)(=O)c1cccc2nonc12 (stereo not given) — higher, 4530
- CCc1nc2c(OCc3ccc(C(F)(F)F)cc3)cccn2c1N(C)C(=O)CC(C)C — higher, 3820
- CCOC(=O)c1c(-c2ccccc2)oc2cc(Br)c(O)c(C=O)c12 — higher, 3500
- CCOC(=O)c1c(-c2ccccc2)oc2ccc(OCC(=O)NN)cc12 — higher, 3330
- CC12c3ccccc3C(c3ccccc31)C1C(=O)N(Cc3cccnc3)C(=O)C12 (stereo not given) — higher, 10400
- Cc1cccc(C)c1NC(=O)CN1C(=O)C(C)Oc2ccccc21 (stereo not given) — higher, 4620
- O=C(CSc1nnc2scc(-c3ccc(F)cc3)n12)NCc1ccco1 — higher, 7830
- Cc1ccc(NC(=O)C(=O)NCc2ccco2)c(C)c1 — higher, 4600
- Cc1cc(C)n2nc(SCC(=O)NC(=O)NCc3ccco3)nc2n1 — higher, 3150
- Cn1c(-c2ccc(F)cc2)cnc1SCC(=O)NCc1ccco1 — higher, 9840
- O=C(Nc1ccc(N2CCN(C(=O)c3ccccc3)CC2)c(Cl)c1)c1ncn[nH]1 — higher, 4940
- CCCS(=O)(=O)NC(=O)C1(C)CCCN(C(=O)c2cc(C)on2)C1 (stereo not given) — higher, 3970
- CC(C)(O)C1=C[N+](=O)CC=C1 — higher, 6070
- CN1OC[C@@H]2CN(S(=O)(=O)c3cccc(C(F)(F)F)c3)[C@H](c3ccc(-c4cc5ccccc5o4)cc3)C[C@@H]21 — higher, 3760
- Nc1[nH]c(C(=O)c2ccccc2)c(-c2ccncc2)c1C(=O)NCc1cccc2ccccc12 — higher, 5030
- CCN(CC)c1ncnc2c1ncn2[C@H]1CN(Cc2cccs2)C[C@@H](CO)O1 — higher, 3720
- CCCn1nc2cc(C(=O)NCc3ccccc3)ccc2c1OCC — higher, 4050
- Cc1ccc(CNC(=O)c2ccc3c(c2)S(=O)(=O)c2ccccc2C3=O)cc1 — higher, 3750
- O=c1[nH]cccc1-c1nc2ccccc2n1Cc1ccc(Cl)cc1 — higher, 4020
- COc1ccc(NC(=O)C2Cc3c(-c4ccc(Cl)cc4)ccnc3O2)cc1 (stereo not given) — higher, 3760
- CCOc1ccc(NC(=O)CC2NCCNC2=O)cc1 (stereo not given) — higher, 4570
- O=C(CC1NCCNC1=O)Nc1cc(Cl)cc(Cl)c1 (stereo not given) — higher, 7460
- Cc1cccc(NC(=O)CSc2nnc(CCNC(=O)OC(C)(C)C)o2)c1C — higher, 3990
- Cc1ccccc1CSc1nnc(CCCCCNC(=O)OC(C)(C)C)o1 — higher, 3660
- CCOC(=O)N1CCC(NC(=O)C(C)n2c3ccccc3c3cnn(C)c(=O)c32)CC1 (stereo not given) — higher, 3150
- COC(=O)c1ccc(NC(=O)c2cc3c(CO)cnc(C)c3oc2=Nc2cccc(C(N)=O)c2)cc1 — higher, 2910

With `COCCOC(=O)C1=C(C)Nc2nc(C)nn2C1c1ccccc1` (stereo not given) the fluorescence intensity was 17100 (active).
For `Cc1c(C(=O)Nc2ccccc2Cl)oc2ccc(S(=O)(=O)N3CCC4(CC3)OCCO4)cc12`, the fluorescence intensity was 22400 (active).
In the case of `CC(C)CCNC(=O)CCNS(=O)(=O)c1ccc(Cl)cc1`, the fluorescence intensity is reported as 19700 (active).
With `Cc1ccc(C(C)C)c(OCc2nnc(SCC(=O)Nc3nccs3)n2C)c1` the fluorescence intensity was 17800 (active).
For `CN1CC(c2ccccc2)C2(COc3ccccc3C2=O)C12C(=O)Nc1ccccc12` (stereo not given), the fluorescence intensity was 16700 (active).
In the case of `CC(=O)N1CCN(c2cccc(C)c2C)CC1`, the fluorescence intensity is reported as 20800 (active).
In the case of `CCOC(=O)CSc1nc2c(sc(=S)n2CCc2ccccc2)c(=O)n1Cc1ccco1`, the fluorescence intensity is reported as 16400 (active).
In the case of `COc1ccc(NC2=CC(=S)NC(C)(C)C2)cc1`, the fluorescence intensity is reported as 26300 (active).
For `C(=N/N1CCN(c2ccccc2)CC1)/c1cccs1`, the fluorescence intensity was 23100 (active).
For `CCCCc1nnc(NC(=O)CSc2nc(C)cc(=O)[nH]2)s1`, the fluorescence intensity was 22200 (active).
In the case of `COC(=O)c1cccc(NC(=O)CSc2nc(C)cc(=O)[nH]2)c1`, the fluorescence intensity is reported as 19300 (active).
For `COc1ccc(NC(=O)CSc2nc(NS(=O)(=O)c3ccc(C)cc3)cc(=O)[nH]2)cc1`, the fluorescence intensity was 19100 (active).
In the case of `CCOC(=O)c1c(-c2ccccc2)oc2ccc(OC(=O)N(C)C)cc12`, the fluorescence intensity is reported as 18300 (active).
With `CC1Oc2ccccc2N(Cc2cccnc2)C1=O` (stereo not given) the fluorescence intensity was 22000 (active).
For `Cc1ccc(SCC(=O)NC(=O)NCc2ccco2)c(C)c1`, the fluorescence intensity was 19200 (active).
With `Cc1ccc(-c2csc3nnc(SCC(=O)NCc4ccco4)n23)cc1` the fluorescence intensity was 16800 (active).
With `Cc1cc(N2C(=O)c3ccc(C(=O)NCc4ccccc4)cc3C2=O)no1` the fluorescence intensity was 17400 (active).
With `O=C(CC1NCCNC1=O)Nc1ccc(Oc2ccccc2)cc1` (stereo not given) the fluorescence intensity was 16900 (active).
For `Cc1cccc(NC(=O)CSc2nnc(CCCCCNC(=O)OC(C)(C)C)o2)c1C`, the fluorescence intensity was 20100 (active).
